Sampled rows, rich in hits. Any-hit rate of the full collection: about 1%.
RXFP1 ag – qHTS Assay for Agonists of the Relaxin Receptor RXFP1; Potency, µM (series often up to 57.5 µM), inactives show at the top dose activation, usual class: activators; hit rate 0.3% among 370,000; AID 2676, 2010; Relaxin receptor 1 (Homo sapiens), Q9HBX9; HEK293T-RXFP1 cAMP TR-FRET, 30 min; response scale: percent of porcine relaxin response, buffer zero; note: potency is the fitted concentration of half-maximal effect; % is set by controls: 0 for no effect and ±100 for the full control effect; nearly all actives have a fitted effect of over 60% in size
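HEK293T cells stably expressing RXFP1 were pretreated with the PDE4 inhibitor Ro 20174, exposed to compounds for 30 min at 37C, lysed, and cAMP was read by TR-FRET. Data normalized to buffer (basal) and 29 nM porcine relaxin (100%).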
gsp agonist – qHTS for Agonist of gsp, the Etiologic Mutation Responsible for Fibrous Dysplasia/McCune-Albright Syndrome: qHTS | gsp mutant cells, cAMP HTRF, 30 min | Potency, µM (top dose mostly 76.9 µM), without a hit: top-dose activation (cAMP increase), most hits filed as activators | hit rate 0.13% among 340,000 | AID 624287, 2012; active = well fitted activation curve with a large enough effect; inconclusive = small, poorly fitted or top-dose-only effect, or another doubt; inactive = no such curve, though single readings can be large or run the other way; cell line not stated here;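 note: phosphodiesterase inhibitor Ro 20-1724 added with compounds to block cAMP breakdown; potency is the fitted concentration of half-maximal effect; nearly all actives have a fitted effect of over 60% in size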
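Cells stably selected in G418 were plated at 2000/well, grown 16-24 hr, then given compounds in DMSO with the PDE inhibitor […] (300 uM solution added) for 30 min at 37C; cAMP was read by HTRF.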
KinaseGlo FLuc – Counterscreen for Luciferase (Kinase-Glo TM) Inhibition | Luciferin 4-monooxygenase (Photuris pensylvanica), Q27757 | hit rate 0.28% among 200,000 | AID 1379, 2008 | Potency, µM (doses to about 38.3 µM), for inactives: at the top dose activity change, negative = inhibition, usual class: inhibitors | Kinase-Glo luciferase, ATP luminescence, 8 min; note: potency is the fitted concentration of half-maximal effect; % is set by controls: 0 for no effect and ±100 for the full control effect; nearly all actives have a fitted effect of over 60% in size
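Substrate mix (final 50 mM imidazole pH 7.2, 50 mM KCl, 7 mM MgCl2, 10 uM ATP, 0.01% Tween 20, 0.05% BSA) plus pin-tool compound, then Kinase-Glo detection mix; 8 min ambient, luminescence read.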
RXFP1 antagonist – qHTS Assay for Antagonists of the Relaxin Receptor RXFP1; HEK293-RXFP1, relaxin-stimulated cAMP HTRF, 30 min; hits give low values; activity change, negative = inhibition, % at 57.5 µM; hit rate 0.59% among 350,000; AID 1259400, 2018;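 active = activity change of -60% or lower, but not beyond a set lower limit; inconclusive = change between -60% and -40%, or beyond the set limit; inactive = change above -40%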; note: % is set by controls: 0 for no effect and ±100 for the full control effect
miR-21 reporter – qHTS Assay for Modulators of miRNAs and/orActivators of miR-21; HeLa miR-21 FLuc reporter, luciferase, 48 h; Potency, µM (top dose mostly 38.3 µM), without a hit: top-dose activity change, positive = activation, actives largely listed as activators; 340,000 tested, under 10 active;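 note: % of control where 0% means no effect; miR-21 action dims this reporter so a rising signal means less miR-21 action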
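Luminescence from a firefly luciferase reporter carrying a miR-21 binding site downstream, stably expressed under a CMV promoter in HeLa cells that make miR-21 endogenously, reports miRNA modulation after 48 h compound exposure up to approximately 40uM final.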
gsp antag – qHTS for Antagonists of gsp, the Etiologic Mutation Responsible for Fibrous Dysplasia/McCune-Albright Syndrome: qHTS; gsp-mutant cells, cAMP HTRF, 30 min; Potency, µM (series often up to 76.9 µM), without a hit: top-dose activity change, negative = inhibition, hits mostly inhibitors; hit rate 0.4% among 340,000; AID 624288, 2012; calls by dose curve; cell line not stated here;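 note: intracellular cAMP measured with PDE inhibitor Ro 20-1724 present during compound exposure; potency is the fitted concentration of half-maximal effect; % is set by controls: 0 for no effect and ±100 for the full control effect; nearly all actives have a fitted effect of over 65% in size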
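Measurement of cellular cAMP by homogeneous time-resolved fluorescence following a 30 min compound exposure at 37C. The PDE inhibitor […] was present throughout; the assay buffer was DPBS with 0.05% BSA and 0.005% Tween 20.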
* = called active by the depositor; ? = inconclusive; . = no result shown; [ ] = another dose, or the depositor's remark. Unless noted, calls come from the whole dose curve; as a rule, active = well fitted curve in the direction sought with a large enough effect; inconclusive = small, poorly fitted or top-dose-only effect, or another doubt; inactive = no such curve, though single readings can be large; an effect the other way counts as inactive or inconclusive.

SMILES	RXFP1 ag	gsp agonist	KinaseGlo FLuc	RXFP1 antagonist	miR-21 reporter	gsp antag
Fc1cccc(NCc2cn3ccccc3n2)c1	-1%	-38%	?	25	-46%	3%
O=[N+]([O-])c1ccc(N/N=C/c2ccc(O)c(O)c2O)c(S(=O)(=O)N2CCOCC2)c1	1%	15%[15.4 µM]	-3%	-85*	-2%	?
O=C(/C=C/Nc1ccc(Br)cc1F)c1ccco1	2%	-2%[15.4 µM]	13µM*	-10	23%	.
CCC(=O)N1CCc2cc(CNC(=O)c3ccccc3C)ccc21	2%	.	.	-13	-28%	.
O=C1CSc2ccc(S(=O)(=O)N3CCN(c4ccccc4)CC3)cc2N1	1%	-15%	.	6	14%	-6%
COc1ccc(S(=O)(=O)N2CCCCC2)cc1NC(=O)CSc1ncnc2ccccc12	?	20µM*	0%	.	-4%	27%
C=CCOc1c(Cl)cc(CNc2ccc(C)c(Cl)c2)cc1OC	3%	.	-1%	.	25%	.
C=CCOc1c(Cl)cc(CNc2ccc(N(C)C)cc2)cc1OC	-14%	14%	-12%	-103*	2%	?
Cc1ccc(-n2cc(-c3ccccc3)c3c(=O)[nH]cnc32)cc1	0%	-5%	1%	.	-9%	-27%
COc1ccc(N2CCN(c3ncnc4c3[nH]c3ccccc34)CC2)cc1	3%	14%	-4%	?	17%	16µM*
CC(=O)Oc1ccc(/C=N\NC(=O)c2cc3c(ccc4ccccc43)o2)cc1	4%	28%	.	-1	-3%	11µM*
CCOC(=O)N1CCC(NC(=O)c2ccc3c(c2)N(Cc2ccc(F)cc2)C(=O)c2ccccc2S3=O)CC1 (stereo not drawn)	1%	.	.	.	22%	.
Cc1ccccc1NC(=O)N1CCc2cc(S(=O)(=O)N3CCC(C)CC3)ccc21	0%	.	.	-12	-1%	.
CC(C)(C)c1nnc(NS(=O)(=O)c2ccccc2)s1	.	.	.	-4	.	.
Cc1c(CCC(=O)O)c(=O)oc2c(C)c3occ(-c4ccc(Cl)cc4)c3cc12	2%	11%[15.4 µM]	.	3	-7%	32µM*
Cc1c(C(=O)Nc2ccc(F)cc2)c2ccccn2c1CCc1ccncc1	0%	2%[15.4 µM]	-11%	-16	1%	11µM*
CC(=O)Nc1ccc(N/C=C/C(=O)c2ccco2)cc1	0%	-2%	?	-1	-46%	0%
CCCCCCCCCCCCCCCC(=O)N[C@@H](COP(=O)(O)O)C(=O)O	.	.	1%	.	.	.
CCC(Sc1nc2cc3c(cc2c(=O)n1CCCC(=O)NCc1ccc2c(c1)OCO2)OCO3)C(=O)NCCCOC (stereo not drawn)	2%	.	.	-106*	-1%	.
CC(=O)C[C@H]1[C@H](O[C@H]2[C@H](OC(C)C(=O)N[C@@H](C)C(=O)N[C@H](CCC(=O)N[C@@H](CCCCN)C(=O)N[C@H](C)C(=O)O)C(N)=O)[C@@H](NC(=O)O)C(O)O[C@@H]2CO)O[C@H](CO)[C@@H](O)[C@@H]1O (stereo partly drawn)	.	.	.	19	.	.
COC(=O)c1ccc2c(=O)n(CCCCCC(=O)N3CCN(c4ccccc4)CC3)c(=O)[nH]c2c1	0%	1%	-2%	-6	3%	8.9µM*
Cc1cc(OCC(=O)N(Cc2ccc(N(C)C)cc2)Cc2ccco2)cc(C)c1Cl	-1%	.	.	-7	19%	.
COc1ccc(C(CNC(=O)COc2cc(C)cc(C)c2)N2CCOCC2)cc1 (stereo not drawn)	1%	.	.	-21	-8%	.
COc1ccc(NC(=O)/C(Cl)=C(/Cl)S(=O)Cc2ccccc2)cn1 (stereo not drawn)	-3%	-1%	19%	-72*	?	6%
CCOC(=O)N1CCN(C(=O)CSc2ccc3nnc(-c4cccnc4)n3n2)CC1	14µM*	?	-1%	-1	-1%	-7%
CCn1cc([N+](=O)[O-])c(C(=O)N2N=C(c3ccc4ccccc4c3)CC2c2ccccc2O)n1 (stereo not drawn)	2%	-28%	-1%	3	3%	?
CCc1ccc2ncc3c(-c4ccc(C)cc4)nn(CC(=O)Nc4ccc(C)cc4)c3c2c1	5%	.	.	-10	-3%	.
Cc1cccc(/C=C\c2ccccc2)n1	.	.	11µM*	.	.	.

Screening results as filed in PubChem BioAssay.
